# According to the supplement of paper PMC7801607:
# Tests used:
# CHO = experiment: % viability of CHO cells (MTT); higher = less toxic; conditions: 48 h
# Summary of the method: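 Viability was given as a percentage of untreated cells and measured colorimetrically by the tetrazolium (MTT) assay. Before this, CHO cells at 10^6 cells/well in 200 µL attached overnight, then received fresh medium containing compound at 2 or 20 µM for 48 h.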
# HepG2-A16-CD81 = experiment: % inhibition of HepG2 viability (CellTiter-Glo); higher = more toxic; conditions: 5 µM
# [1] = system: Plasmodium falciparum NF54 stage IV/V gametocytes; experiment: % inhibition of gametocyte viability (PrestoBlue); higher = more inhibition; conditions: 48 h
# Summary of the method: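 Values are percent inhibition of gametocyte viability, normalised to vehicle and kill controls in a single run. Stage IV/V NF54 gametocytes (2% gametocytaemia, 5% haematocrit, 100 µL/well) were held with compound at 1 or 5 µM for 48 h at 37 °C, stationary and hypoxic. Viability was read as 612 nm fluorescence on 70 µL of supernatant after a 2 h incubation with 10 µL PrestoBlue.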
# [2] = system: Plasmodium falciparum NF54 asexual blood stage; experiment: % inhibition of asexual blood stage proliferation (pLDH); higher = more inhibition; conditions: 72 h
# Summary of the method: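 Using 96-well plates, the screen was run twice on separate occasions with Plasmodium falciparum NF54 ring-stage cultures at 1% haematocrit and 2% parasitaemia. Each culture was exposed to compound at 2 or 20 µM for 72 h at 37 °C under a gas mix of 4% CO2, 3% O2 and 93% N2. After incubation, the parasite lactate dehydrogenase assay was read colorimetrically at 620 nm. From this readout, percent inhibition of asexual proliferation was derived against control wells.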
# [3] = system: Plasmodium falciparum NF54 stage IV/V gametocytes; experiment: % inhibition of gametocyte viability (ATP bioluminescence); higher = more inhibition; conditions: 24 h
# Summary of the method: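 Viability of stage IV/V NF54 gametocytes is given as percent inhibition, normalised to control wells in a single run. Gametocytes enriched on density gradients were seeded at 30,000 per well in 96-well plates with compound at 1 or 5 µM and held at 37 °C for 24 h. ATP was then read with the Promega BacTiter Glo bioluminescence system.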
# [4] = system: Plasmodium falciparum NF54 stage IV/V gametocytes; experiment: % inhibition of gametocyte viability (luciferase reporter); higher = more inhibition; conditions: 48 h
# Summary of the method: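 Stage IV/V gametocytes of the NF54-Pfs16-GFP-Luc line (2% gametocytaemia, 2% haematocrit) were exposed to compound at 1 or 5 µM. Incubation was 48 h at 37 °C, stationary and hypoxic. Luminescence was read on 30 µL lysate plus 30 µL Promega luciferin substrate on a GloMax-Multi+ reader with 10 s integration. Percent inhibition was normalised to DMSO and kill controls from a single run.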
# [5] = system: Plasmodium berghei ANKA liver stage in HepG2-A16-CD81; experiment: % inhibition of liver stage parasite viability (luciferase); higher = more inhibition; conditions: 5 µM; 48 h
# Description: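 Single-concentration screen of the MMV Pandemic Response Box. P. falciparum NF54 asexual blood stages: pLDH assay, 72 h at 37 °C, 2 and 20 µM, n=2. Stage IV/V gametocytes (NF54): luciferase reporter (NF54-Pfs16-GFP-Luc, 48 h), ATP bioluminescence (24 h) and PrestoBlue (48 h) at 1 and 5 µM, n=1. P. berghei liver stage (luciferase in HepG2-A16-CD81, 48 h post infection) at 5 µM, n=4. All normalised to DMSO and kill controls as % inhibition.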
# 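Throughout, for % inhibition of HepG2 viability (CellTiter-Glo): HepG2-A16-CD81 hepatoma cells plated as in the liver-stage assay but without sporozoites, with DMSO wells as negative and 25 µM puromycin as positive control.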
Compound,% viability of CHO cells (CHO; 2 µM) [%],% viability of CHO cells (CHO; 20 µM) [%],% inhibition of HepG2 viability (HepG2-A16-CD81) [%],% inhibition of gametocyte viability ([1]; 1 µM) [%],% inhibition of gametocyte viability ([1]; 5 µM) [%],% inhibition of asexual blood stage proliferation ([2]; 2 µM) [%],% inhibition of asexual blood stage proliferation ([2]; 20 µM) [%],% inhibition of gametocyte viability ([3]; 1 µM) [%],% inhibition of gametocyte viability ([3]; 5 µM) [%],% inhibition of gametocyte viability ([4]; 1 µM) [%],% inhibition of gametocyte viability ([4]; 5 µM) [%],% inhibition of liver stage parasite viability [5] [%]
CCCCOC(=O)Nc1cc2nc(C3CCCCC3)[nH]c2cc1N(CC)CC,98.9,101,3.15,< 0,< 0,18.6,83.2,< 0,19.3,< 0,< 0,62
O=C(/C(=C/c1ccc(Cl)cc1Cl)n1ccnc1)c1ccc(Cl)cc1,108,113,-2.24,38.5,85.8,56.2,75.6,40.3,86.2,80.5,99.8,26.7
Fc1ccc(-n2cc(Cn3c(-c4cccc(F)c4)nc4ccccc43)nn2)cc1,86.4,78.7,-1.61,< 0,43.7,9.59,83.1,< 0,< 0,< 0,< 0,
CCOC(=O)N[C@@H]1CC[C@@H]2[C@@H](C1)C[C@H]1C(=O)O[C@H](C)[C@H]1[C@H]2/C=C/c1ccc(-c2cccc(F)c2)cn1,72.3,62.2,7.92,15.9,-0.253,42.6,71.5,17.7,33,7.62,27.4,33.5
O=C(O)[C@H]1C2CCC(CC2)[C@@H]1Nc1nc(-c2c[nH]c3ncc(F)cc23)ncc1F,91.6,97.8,-9.1,< 0,< 0,11.9,55.2,0.663,2.93,< 0,< 0,34
Nc1ccc2oc(=O)ccc2c1I,72.9,60,-2.48,< 0,< 0,29.8,37.3,< 0,< 0,3.24,2.65,6.97
O=C(Nc1ccc(N2CCN(C(=O)c3ccccc3)CC2)cc1)c1ccc2c(c1)OCO2,114,113,38.8,5.65,< 0,62.9,44.8,0.482,< 0,9.21,< 0,
CC(C)Oc1ccc(-n2cnc3cc(/C=C\c4ccc(C(C)(C)O)cc4)ccc32)cc1,113,115,5.08,30.8,32.2,25.6,54.7,< 0,< 0,< 0,< 0,20.4
CC(C)C(=O)N[C@H]1[C@H]([C@H](O)[C@H](O)CO)OC(C(=O)O)=C[C@@H]1N=[N+]=[N-],91.9,113,5.84,< 0,14.9,9.36,29.6,1.53,< 0,< 0,< 0,10.3
CC(=O)Oc1ccccc1C(=O)Nc1ncc([N+](=O)[O-])s1,91.3,111,3.62,14.9,28.5,14.2,71.2,10.5,5,0.222,17.6,
O=S(=O)(Nc1ccccc1)c1ccc(NC(=S)Nc2ccccc2)cc1,84.1,81.9,-1.98,7.06,6.95,43.6,45.2,< 0,< 0,< 0,< 0,
Cc1[nH]c2ccccc2c1CC(=O)N[C@@H](Cc1ccccc1)C(=O)N(C)c1ccccc1,80.4,56,4.27,25.2,23.6,-9.75,76.5,6.25,< 0,1.82,1.07,8.84
CC(C)Nc1ncnc2c1cnn2-c1ccc(Cl)cc1,89.8,122,13.3,17.9,15.6,18.3,69.3,< 0,< 0,< 0,62.4,43.2
Cc1c[nH]c(=O)nc1NCc1ccccc1,36.1,22.7,-0.05,6.6,11.5,22.3,60.5,< 0,< 0,< 0,4.07,18.3
Nc1cc(-c2nc3ccccc3[nH]2)n[nH]c1=O,70.3,49.8,2.54,28.3,78.8,31.5,79.1,5.5,< 0,1.36,< 0,24
O=C(c1cc(O)nc2ccccc12)N1CCN(c2ccccc2)CC1,95.9,52.7,-2.09,< 0,< 0,24.8,48.3,4.72,10.4,< 0,< 0,34.2
O=C(Nc1ccccc1C(=O)O)c1cccc(Oc2ccccc2)c1,113,61,6.41,37.4,5.84,-5.74,-12.5,< 0,< 0,< 0,< 0,-3.28
NC(=S)N/N=C/c1ncccc1N,111,48.6,-22.6,80.3,91.2,73.5,78.5,< 0,15.5,1.59,5.86,63.5
CC1(C)Cc2c(C#N)c(SCCc3ccccc3)nc(N3CCOCC3)c2CO1,112,112,-1.4,9.17,45.1,17.3,89.2,< 0,< 0,< 0,3.41,
N#CCN1C(=O)COc2cc(F)c(N3C(=O)c4ccccc4C3=O)cc21,91.1,99.3,-3.69,3.4,2.45,8.98,14.8,< 0,< 0,< 0,14.5,14.6
Cn1cc(NC(=O)c2cc(NC(=O)c3ccc(/C=C/c4cnc5ccccc5c4)cc3)cn2C)cc1C(=O)NCCN1CCOCC1,34.6,14.9,-5.82,18.3,55.1,68.7,94,22.3,15.5,64.1,67.1,85.8
Oc1c(C(Nc2nc3ccccc3s2)c2ccc(OC(F)F)cc2)ccc2cccnc12 (stereo not drawn),79.6,74.4,45.6,26.7,60.6,70.5,65.8,22.2,24.6,12.2,54.3,
